# Measured values taken from PubChem BioAssay AID734 (The Scripps Research Institute Molecular Screening Center, 2007).
# The campaign covered roughly 5,100 compounds. Fewer than 10 were called active.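 The calls were made as follows: active = inhibition above the mean inhibition over all tested compounds plus 3 SD (cut at about 75% in these data); inactive = the rest.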 The list is a sample of the results.
# Molecular target: Collagenase 3 (Homo sapiens) (UniProt P45452)
# Test: MMP13 inhibitors among fluorescent compounds, confirmation, biochemical, possible fluorescent artifacts, delta fluorescence (AID 734);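 also: 0% = DMSO only wells and 100% = 8 µM reference MMP13 inhibitor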
# Settings: MMP13 fTHP FRET cleavage, delta fluorescence 4 h; active compounds read high;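 each compound tested at 4 µM nominal in triplicate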
row,SMILES,inhibition
1,CCN1CCc2c(sc3c2c(NCc2ccco2)nc2nnnn23)C1,10.9% (inactive)
2,COc1cccc(NC(=O)CSc2nnc(Cc3cccn3C)n2-c2ccc(F)cc2)c1,1.13% (inactive)
3,CC(C)(C)c1cc(=O)n2c(C#N)c(C#N)nc2[nH]1,4.14% (inactive)
4,Cc1cc(N2CCOCC2)nc2ccc(NC(=O)CCC(=O)N3CCCC(C)C3)cc12 (centres undefined),2.6% (inactive)
5,CCCN(Cc1cc2cc(OC)ccc2[nH]c1=O)C(=O)c1ccncc1,4.53% (inactive)
6,CC1(C)CC(=O)C(C=Nc2ccccc2C(=O)O)=C(O)C1,3.67% (inactive)
7,CC(C)(/C=N/O)/[N+]([O-])=C/c1ccccc1C(F)(F)F,8.54% (inactive)
8,O=C(C1CCCN(S(=O)(=O)c2cnc[nH]2)C1)N1CCN(Cc2ccccc2)CC1 (centres undefined),6.19% (inactive)
9,N#Cc1nc(-c2cccs2)oc1N1CCOCC1,-82.1% (inactive)
10,CCOc1ccc2[nH]c(=O)c(C(c3nnnn3Cc3ccco3)N3CCC(C)CC3)cc2c1 (centres undefined),8.93% (inactive)
11,Cc1ccc(NC(=O)CC2Nc3ccccc3NC2=O)cc1Cl (centres undefined),5.69% (inactive)
12,COC(=O)c1[nH]c2cccc(OC)c2c1NC(=O)CCN1CC(C)CC(C)C1 (centres undefined),-1.84% (inactive)
13,Cc1onc(-c2ccccc2Cl)c1C(=O)Nc1nnc(-c2ccc(F)cc2)s1,6.05% (inactive)
14,Cc1ccc(S(=O)(=O)N2CCCC2C(=O)Oc2ccccc2)cc1 (centres undefined),5.98% (inactive)
15,CC(C)NCC(O)Cn1c2c(c3ccccc31)CCc1c-2cnn1-c1ccccc1 (centres undefined),6.63% (inactive)
16,COCCOC(=O)c1cc(C(=O)c2cc(F)ccc2O)coc1=N,6.65% (inactive)
17,CCOC(=O)c1cc(-c2cccs2)nc2onc(C)c12,-44.4% (inactive)
18,COc1ccc(-c2nc3nc(C)cc(C)n3n2)cc1,1.15% (inactive)
19,N#Cc1nc(-c2ccc(F)cc2)oc1NCc1cccc2c1OCO2,-9.16% (inactive)
20,Cc1oc(C(C)(C)C)cc1C(=O)Nc1ccc(C(=O)O)cc1,4.23% (inactive)
21,O=c1[nH]c(=O)n(Cc2ccccc2)c2nc(-c3ccco3)cc(C(F)(F)F)c12,-103% (inactive)
22,COC(=O)c1cc2c(s1)CS(=O)C2 (centres undefined),5.21% (inactive)
23,Fc1cccc2sc(Nc3nnc(-c4ccccc4)o3)nc12,74.7% (active)
24,O=C(NCc1cccnc1)c1nnc(Cc2ccc(F)cc2)o1,2.89% (inactive)
